The supplement of paper PMC13380429

Tested on: Vero E6 infected with SARS-CoV-2
Assay: inhibition of SARS-CoV-2 cytopathic effect; higher = more antiviral protection, active = above 15
Conditions: 48 h

Measured: inhibition of SARS-CoV-2 cytopathic effect

COc1cccc(NC(=O)/C=C/c2ccc(Cl)cc2)c1
inactive: 1 nM -1.02% | 8.33 nM -1.96% | 100 nM -1% | 833.33 nM -0.56% | 10000 nM -4.87%

NCC1(CC(=O)O)CCCCC1 [gabapentin]
inactive: 1 nM -2.49% | 8.33 nM 2.99% | 100 nM -2.14% | 833.33 nM 0.15% | 10000 nM 2.27%

Cc1cccc(Nc2nc(-c3ccncc3)cs2)c1
inactive: 1 nM 0.53% | 8.33 nM -0.51% | 100 nM -0.62% | 833.33 nM 8.36%
active: 10000 nM 48.4%

OCc1cc([C@@H](O)CNCCCCCCOCCOCc2c(Cl)cccc2Cl)ccc1O [vilanterol]
inactive: 1 nM -1.65% | 8.33 nM -1.28% | 100 nM 0.86% | 833.33 nM -0.19% | 10000 nM -2.68%

O=C(O)Cc1ccccc1Nc1c(Cl)cccc1Cl [diclofenac]
inactive: 1 nM 1.25% | 8.33 nM 0.03% | 100 nM 0.38% | 833.33 nM -0.74% | 10000 nM 0.2%

CC(C)[C@](O)(c1ccc2cc(OC(F)F)c(OC(F)F)cc2c1)c1c[nH]nn1
inactive: 1 nM -0.91% | 8.33 nM 2.28% | 100 nM 2.85% | 833.33 nM 5.3% | 10000 nM 6.8%

O=C(Oc1ccc(Br)cc1)N1CCN2CCC1CC2
inactive: 1 nM 1.3% | 8.33 nM 1.31% | 100 nM 4.76% | 833.33 nM 1.51% | 10000 nM 0.59%

Cc1cc(CCCOc2c(C)cc(-c3noc(C(F)(F)F)n3)cc2C)on1 [pleconaril]
inactive: 1 nM 2.59% | 8.33 nM 0.33% | 100 nM -1.07% | 833.33 nM 0.02% | 10000 nM -1.34%

CC(C(=O)O)c1cccc(Oc2ccccc2)c1 (stereo not given) [fenoprofen]
inactive: 1 nM -0.67% | 8.33 nM -2.89% | 100 nM 0.97% | 833.33 nM -1.9% | 10000 nM -3.01%

CNS(=O)(=O)Cc1ccc2[nH]cc(CCN(C)C)c2c1 [sumatriptan]
inactive: 1 nM 1.16% | 8.33 nM 0.24% | 100 nM 1.25% | 833.33 nM 0.28% | 10000 nM -0.08%

Cc1oc(-c2ccccc2)nc1CCOc1ccc(CC2SC(=O)NC2=O)c2sccc12 (stereo not given) [edaglitazone]
inactive: 1 nM 0.32% | 8.33 nM 0.98% | 100 nM 0.63% | 833.33 nM 1.32% | 10000 nM 2.31%
